The values below come from PubChem BioAssay (Tox21).

Structures are written as SMILES. Where “and” joins values, the source holds several entries; their conditions need not be identical. Equal entries are not always repeated. Results filed as inconclusive are left out. A call without a number means that no potency is given here. Unmarked numbers belong to inactive results. Calls of active or inactive are those of the source. Calls come from the whole dose curve; as a rule, active = well fitted cell-killing curve with a large enough effect in the repeat runs; inconclusive = weak or mixed curves, or effect the other way; inactive = no such curve, though single readings can be large or run the other way.
Potency is the fitted concentration of half-maximal effect.

A short description of this assay: qHTS assay to identify small molecule antagonists of the thyroid receptor (TR) signaling pathway - cell viability counter screen (AID 743064). Note: nearly all actives have a fitted effect of over 50% in size. The conditions noted are these: GH3.TRE-Luc viability, CellTiter-Fluor, 24 h; series mostly up to 70.3 µM; activity change, negative = cytotoxic: at the top concentration. The source says: National Center for Advancing Translational Sciences [NCATS]
NIH Chemical Genomics Center [NCGC]
U.S. Environmental Protection Agency [EPA]
National Institutes of Environmental Health Sciences [NIEHS]
National Toxicology Program [NTP]
U.S. Food and Drug Administration [FDA]
Thyroid receptor (TR), a nuclear hormone receptor, plays an important role in development, proliferation, differentiation, metabolism, brain function, and cardiovascular system. […] To profile the Tox21 10K compound library in TR signaling, a cell-based GH3-TRE-Luc assay (GH3.TRE-Luc cell line, developed by the laboratory of Dr. Albertinka J. Murk, Wageningen University) was used to measure the inhibition of TR. GH3 (rat pituitary tumor) cells stably expressing a TR activity sensor consisting of two TR response elements and a luciferase reporter gene. The cytotoxicity of the Tox21 compound library against the GH3.TRE-Luc cell line was tested in parallel by measuring the cell viability using CellTiter-Fluor assay (Promega, Madison, WI) in the same wells.
Tox21 Assay Protocol Summary:
GH3.TRE-Luc cells were dispensed at 1500 cells/4 uL/well into 1536-well white solid bottom plates using a Multidrop Combi dispenser (Thermo Fisher Scientific Inc., Waltham, MA). After the assay plates were incubated at 37 C for 4 hours, 23 nL of library compound or DMSO controls was transferred to the assay plates by a pintool station (Kalypsys, San Diego, CA), followed by addition of 1 ul of T3 (1 nM, final concentration in the wells) to stimulate TR transactivation. The assay plates were incubated at 37 C for 23.5 h, and then 1 uL of CellTiter-Fluor reagent (Promega, Madision, WI) of measuring cytotoxicity was added to each well using a Bioraptr Flying Reagent Dispenser (FRD) workstation (Beckman Coulter, Indianapolis, IN, USA). The plates were incubated at 37C and 5% CO2 for additional 30 min, and fluorescence intensity was measured by a ViewLux plate reader (PerkinElmer, Shelton, CT).
For orientation: qHTS replaces the single test concentration by a dilution series.
Turning to `COc1ccc(C(Cl)=C(c2ccc(OC)cc2)c2ccc(OC)cc2)cc1`, the “activity change, negative = cytotoxic” value is -23.5%.
Consider `CCCC[P+](CCCC)(CCCC)CCCC`, for which the Potency result was “inactive”.
For the compound `Cc1cccc(C)c1`, the Potency entry was “inactive”.
In the case of `Cc1cc(C)nc(NS(=O)(=O)c2ccc(N)cc2)n1`, the Potency result was “inactive”.
For the compound `CCCCC1(COC(=O)CCC(=O)O)C(=O)N(c2ccccc2)N(c2ccccc2)C1=O`, the Potency result was “inactive”.
On the same count and under the same terms, then `O=C1O[C@H]([C@@H](O)CO)C(O)=C1O`, with “inactive”.
On the same count and under the same terms, then `NS(=O)(=O)c1cc2c(cc1Cl)NCNS2(=O)=O`, with “inactive”; and `CN(N=O)C(=O)N[C@@H]1[C@@H](O)[C@H](O)[C@@H](CO)O[C@@H]1O`, with “inactive”.
`CCCc1cc(=O)[nH]c(=S)[nH]1`: the Potency entry is “inactive”.
Regarding `CCOc1ccc(NC(C)=O)cc1`, the Potency result is “inactive”.
Regarding `CCN(Cc1c(F)cccc1Cl)c1c([N+](=O)[O-])cc(C(F)(F)F)cc1[N+](=O)[O-]`, the “activity change, negative = cytotoxic” value was -23.8%.
As to `C=C1CC[C@H](O)C/C1=C\C=C1/CCC[C@]2(C)[C@@H]([C@H](C)CCCC(C)C)CC[C@@H]12`, the Potency was 26.6 µM (active) and 48.1 µM (active).
Turning to `C/C=C/C=C/C(=O)O`, the Potency result was “inactive”.
As to `Cc1ncc([N+](=O)[O-])n1C`, the Potency result is “inactive”.
Still for that read-out and setting: then `Cc1c(C(=O)O)c(O)cc2c1C(=O)c1c(O)c([C@@H]3O[C@H](CO)[C@@H](O)[C@H](O)[C@H]3O)c(O)c(O)c1C2=O`, with 13.3 µM (active) and 59.6 µM (active) and 61.1 µM (active); and `O=C1c2c(O)cccc2Cc2cccc(O)c21`, with “inactive”; and `CN(C)C(=O)Nc1ccc(Cl)c(Cl)c1`, with “inactive”.
`Cc1ccc(S(=O)(=O)O)cc1`: the Potency result is “inactive”.
As to `O=c1[nH]cnc2c1ncn2[C@H]1CC[C@@H](CO)O1`, the “activity change, negative = cytotoxic” value was 5.04% [at 95 µM].
Regarding `Cn1c(=O)c2c(ncn2C)n(C)c1=O`, the Potency result was “inactive”.
Turning to `CCCCCCCCCCCC[N+](C)(C)Cc1ccccc1`, the Potency is 5.96 µM (active) and 12 µM (active) and 14.9 µM (active).
For the compound `COc1ccc2cc(S(=O)(=O)N[C@H](CC(=O)N[C@H](Cc3ccc(CN4[C@H](C)CCC[C@@H]4C)cc3)C(=O)N(C)C(C)C)c3ccc4c(c3)OCO4)ccc2c1`, the Potency was 2.58 µM (active).
As for `CCN(CC)C(=O)c1cccc(C)c1`, the Potency entry was “inactive”.
Consider `Cc1ncc([N+](=O)[O-])n1CCO`, for which the Potency entry was “inactive”.
Regarding `CC(C)NCC(O)c1ccc(O)c(O)c1` (stereo not given), the Potency result is “inactive”.
On to `O=C(O)CC(O)C(=O)O` (stereo not given), for which the Potency entry was “inactive”.
As to `Cc1cn([C@H]2C=C[C@@H](CO)O2)c(=O)[nH]c1=O`, the Potency result was “inactive”.
Turning to `C=C(C)C(=O)OCC(C)O` (stereo not given), the Potency entry is “inactive”.
Take `CN1CCc2cccc3c2[C@H]1Cc1ccc(O)c(O)c1-3`: the Potency was 29.8 µM (active) and 49.1 µM (active) and 22.8 µM (active).
Regarding `Nc1ccc([N+](=O)[O-])cc1O`, the Potency is 36.4 µM (active).
In the case of `O=C(O)c1ccccc1`, the Potency result is “inactive”.
Still for that read-out and setting: as for `F[B-](F)(F)F`, the entry is “inactive”; as for `O=C1OC2(c3ccccc31)c1cc(Br)c(O)c(Br)c1Oc1c2cc(Br)c(O)c1Br`, 6.68 µM (active) and 5.53 µM (active) and 7.91 µM (active).
Take `CS(=O)(=O)OCCCCOS(C)(=O)=O`: the “activity change, negative = cytotoxic” value is 8.99%.
Consider `CC(O)(P(=O)(O)O)P(=O)(O)O`, for which the Potency entry is “inactive”.
For `O=C1NS(=O)(=O)c2ccccc21`, the Potency entry was “inactive”.
Turning to `CCCCCCc1ccc(O)cc1O`, the Potency is 54.6 µM (active) and 54.5 µM (active).
For the compound `CN[C@H]1CC[C@@H](c2ccc(Cl)c(Cl)c2)c2ccccc21`, the Potency is 9.44 µM (active).
Regarding `O=S1(=O)OC(c2ccc(O)cc2)(c2ccc(O)cc2)c2ccccc21`, the Potency was 27.3 µM (active).
As for `CCCCCCCC(=O)OCC(COC(=O)CCCCCCC)OC(=O)CCCCCCC`, the Potency entry was “inactive”.
